Reference: PubChem BioAssay (NCATS)
Records with an inconclusive call do not appear. A number with no mark means an inactive call. The call rests on the fitted dose curve; in most records, active means well fitted inhibition curve with a large enough effect; inconclusive means small, poorly fitted or top-dose-only effect; inactive means no such curve, though single readings can be large or run the other way.

target: Retinaldehyde dehydrogenase 3 (Homo sapiens) (UniProt P47895); experiment: qHTS for Inhibitors of the Aldehyde Dehydrogenase Family (ALDH1A3) Primary screen (AID 2061315); conditions: ALDH inhibition qHTS; series mostly up to 56 µM; activity change, negative = inhibition: at the top concentration;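 further: plate controls were DMSO vehicle for no effect and reference inhibitor for full effect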

SMILES	activity change, negative = inhibition
CC1=C2C3OC(=O)C(C)C3(O)CCC2(C)CCC1O (stereo not drawn)	-22.5%
COC(=O)N1CCC(n2ncc3c(N4CCOCC4)nc(-c4ccc(NC(=O)Nc5ccc(CO)cc5)cc4)nc32)CC1	9.52%
Cc1nc(C#Cc2ccnc(Cl)c2)c(C)n1-c1ccc(OC(F)(F)F)cc1	-10%
COC(=O)C1=CO[C@@H](O[C@@H]2O[C@H](CO)[C@@H](O)[C@H](O)[C@H]2O)[C@@H]2[C@@H](C)[C@@H](O)C(O)[C@H]12 (stereo partly drawn)	5.51% [at 28 µM]
CC(=O)O[C@@H]1[C@H](O[C@@H]2O[C@@H](CO)[C@H](O)[C@H]2O)[C@@H](O[C@@H]2O[C@@H](C)[C@H](O[C@@H]3OC[C@@H](O)[C@H](O)[C@H]3O)[C@@H](O)[C@H]2O)[C@H](OC(=O)[C@]23CCC(C)(C)C[C@H]2C2=CCC4[C@@]5(C)CC[C@H](O[C@@H]6O[C@H](C(=O)O)[C@@H](O)[C@H](O)[C@H]6O[C@@H]6O[C@H](CO)[C@H](O)[C@H](O)[C@H]6O)[C@@](C)(C=O)C5CC[C@@]4(C)[C@]2(C)CC3)O[C@@H]1C (stereo partly drawn)	3.44% [at 11.2 µM]
O=C1COC2(CCN(S(=O)(=O)c3ccc(-c4ccc5cccnc5c4)cc3)CC2)CN1C1CC1	5.1%
C=C1CC[C@@H]2[C@](C)(CO)[C@H](O)CC[C@@]2(C)[C@@H]1C/C=C1/C(=O)OCC1OC(=O)/C(=C/CO)C(O)C[C@@H]1C(=C)CC[C@@H]2[C@](C)(CO)[C@H](O)CC[C@]21C (stereo partly drawn)	-7.37% [at 16.9 µM]
CC1(C)Oc2ncnc(N)c2N=C1c1ccc(C2CCC(CC(=O)O)CC2)cc1 (stereo not drawn)	11.7%
